In the library only some 10% were active in any assay of this set; here they are far more common.
VDR inhibitor = blocks the human vitamin D receptor; Potency, µM, for the others: max response, negative = inhibition, most hits filed as inhibitors; AID 504847; P11473; VDR-SRC2-3 peptide fluorescence polarization, 2 h; hit rate 0.93% among 400,000; also: potency is read from the fitted curve at half-maximal effect
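Two reagent solutions held at 4 deg C in the dark were dispensed, compounds pinned at 23 nl, and the mixture incubated 2 h at room temperature. Read-out: fluorescence polarization of VDR–SRC2-3 peptide binding.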
G9a inh = inhibitors of human histone lysine methyltransferase G9a. G9a H3K9 monomethylation, AlphaScreen, 2 h. AID 504332. hit rate 8.8% among 350,000. Potency, µM (doses to about 102 µM), inactives show top-dose activity, negative = inhibition, most hits filed as inhibitors; also: potency is read from the fitted curve at half-maximal effect; nearly all actives have a fitted effect of over 75% in size
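G9a (20 nM) preincubated 15 min RT with compounds, then 500 nM biotinylated H3K9 peptide and 20 uM SAM added; 2 h RT reaction. Monomethyl-H3K9 product detected by AlphaScreen with anti-H3K9me1 antibody, streptavidin donor and anti-rabbit IgG acceptor beads.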
MmCpn inh = M. maripaludis TRiC chaperonin inhibition. purified Mm-Cpn ATPase, ADP Transcreener TR-FRET. Potency, µM (doses to about 76.9 µM), inactives show at the highest dose activity, negative = inhibition, hits mostly inhibitors. hit rate 0.031% among 330,000. AID 504842; also: potency is read from the fitted curve at half-maximal effect; nearly all actives have a fitted effect of over 80% in size
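Purified archaeal chaperonin (25 nM final) was preincubated with compound for 10 min at 37°C, then ATP (10 uM final) was added for 30 min at 37°C in Tris pH 7.4/KCl/MgCl2/DTT buffer. ADP was quantified by HTRF Transcreener TR-FRET.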
Sfp PPTase inh = blocks B. subtilis Sfp PPTase activity; Q9F4F7; Biochemical Sfp PPTase activity, qHTS; Potency, µM, for inactives: largest response in the series, negative = inhibition, actives largely listed as inhibitors; hit rate 3.5% among 310,000; AID 1490;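 also: the enzyme is Sfp with the accession as filed and its product quenches rhodamine fluorescence; potency is read from the fitted curve at half-maximal effect; 0% = enzyme reaction without inhibitor and -100% = no enzyme wells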
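After 15 min at room temperature with compound, 15 nM Sfp received 5 uM rhodamine-CoA plus 12.5 uM BHQ-2-ybbR (50 mM Hepes pH 7.6, 10 mM MgCl2). Rate came from the fluorescence difference over 30 min, ex 525/em 598 nm.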
PLK1 PBD inh = PLK1 (human) polo-box domain binding inhibition; P53350; Plk1 PBD binding of FITC phosphopeptide, fluorescence polarization; Potency, µM, without a hit: max response, negative = inhibition, most hits filed as inhibitors; hit rate 2.8% among 360,000; also: potency is read from the fitted curve at half-maximal effect; series mostly up to about 57 µM; nearly all actives have a fitted effect of over 65% in size
Target sequence (P53350 whole entry, looked up, the tested form may be a part): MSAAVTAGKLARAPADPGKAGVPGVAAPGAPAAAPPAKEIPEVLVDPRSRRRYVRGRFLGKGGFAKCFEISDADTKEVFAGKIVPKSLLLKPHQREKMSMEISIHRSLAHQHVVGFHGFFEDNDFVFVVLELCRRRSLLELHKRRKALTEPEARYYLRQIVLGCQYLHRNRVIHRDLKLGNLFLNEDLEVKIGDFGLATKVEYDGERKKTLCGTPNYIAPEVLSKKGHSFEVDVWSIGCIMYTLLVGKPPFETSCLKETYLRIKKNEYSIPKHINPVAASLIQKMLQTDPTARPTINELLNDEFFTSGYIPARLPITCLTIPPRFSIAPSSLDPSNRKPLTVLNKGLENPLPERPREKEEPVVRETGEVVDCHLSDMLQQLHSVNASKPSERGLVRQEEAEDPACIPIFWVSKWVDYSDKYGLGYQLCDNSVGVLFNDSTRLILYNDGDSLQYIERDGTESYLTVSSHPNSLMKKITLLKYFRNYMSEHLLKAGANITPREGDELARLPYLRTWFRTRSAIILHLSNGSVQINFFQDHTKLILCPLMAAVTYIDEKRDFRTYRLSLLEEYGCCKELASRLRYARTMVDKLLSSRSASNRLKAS
CCT chaperon mod = cytosolic chaperonin activity modulation | purified chaperonin ATPase assay, HTRF ADP detection, 30 min | activity change, % (concentration not given with the values), hits read low | hit rate 0.3% among 360,000 | AID 651819; in the data active = activity change below about -30%
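Enzyme 40 or 20 nM (batch-dependent) in Tris pH 7.4/KCl/MgCl2/DTT; cpd 76 uM single point; ATP 10 uM; 30 min 37 °C; Transcreener ADP HTRF detection, 30 min RT; ratio 665/615.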
* marks the source's active call; other numbers are inactive results; ! = not confirmed by another sample; [ ] = remark or other dose. Unless noted, calls follow the shape of the dose curve; as a rule, active = well fitted curve in the direction sought with a large enough effect; inconclusive = small, poorly fitted or top-dose-only effect, or another doubt; inactive = no such curve, though single readings can be large; an effect the other way counts as inactive or inconclusive. Unless noted, % is scaled to controls: 0 for no effect and ±100 for the full control effect.

For O=c1ccc(/C=C/c2ccccc2)nn1Cc1ccccc1Cl the results were VDR inhibitor -6%, G9a inh 87%, MmCpn inh 2%, Sfp PPTase inh -17%, PLK1 PBD inh -1% and CCT chaperon mod -2.
For CC1=NN(c2ccccc2)C(=O)C1=Cc1ccccc1 the results were PLK1 PBD inh 4.7µM* and CCT chaperon mod 0.
CCOc1ccccc1CNc1ccc2cc(S(=O)(=O)N3CCC(C)CC3)ccc2n1 was read as VDR inhibitor 16% and G9a inh -32%[59 µM].
COc1ccc(N2C(=O)[C@H]3[C@@H](C2=O)C2c4ccccc4C=NN2[C@H]3C(=O)C(C)(C)C)cc1 (stereo partly drawn) was read as VDR inhibitor -14%, MmCpn inh 0%, Sfp PPTase inh 17%, PLK1 PBD inh -8% and CCT chaperon mod -3.
For Cc1ccc(S(=O)(=O)N2CCC[C@H]2C(=O)OCC(=O)c2ccc3c(c2)NC(=O)CO3)cc1 the results were VDR inhibitor inconclusive, G9a inh -35%[59 µM], MmCpn inh 1%, Sfp PPTase inh 4%, PLK1 PBD inh 27µM* and CCT chaperon mod -1.
Screening COc1ccc2[nH]cc(C(=O)CN3CCN(C(=O)c4ccco4)CC3)c2c1 returned VDR inhibitor 7%, G9a inh inconclusive, MmCpn inh -10%, Sfp PPTase inh -5%, PLK1 PBD inh -13% and CCT chaperon mod 0.
`O=[N+]([O-])c1cccc(CN2CCN(c3cccc4[nH]ccc34)CC2)c1` gave VDR inhibitor 8%, G9a inh 32µM*, MmCpn inh -2%, Sfp PPTase inh 0%, PLK1 PBD inh -14% and CCT chaperon mod -2.
Cc1ccc2c(Cl)cc(Cl)c(O)c2n1 was read as VDR inhibitor -12%, Sfp PPTase inh 10%, PLK1 PBD inh -19% and CCT chaperon mod -2.
Screening Cc1[nH]c(=S)[nH]c(=O)c1Cc1ccccc1 returned VDR inhibitor 23%, G9a inh 50µM*, MmCpn inh 0%, Sfp PPTase inh -1%, PLK1 PBD inh -5% and CCT chaperon mod 2.
Screening CCCOc1ccc(C2c3c(oc4ccccc4c3=O)C(=O)N2c2nc(C)c(C(=O)OCC)s2)cc1 (stereo not drawn) returned VDR inhibitor -7% and G9a inh -6%[59 µM].
Screening CCN(CC)S(=O)(=O)c1ccc2c(c1)c(=O)c(C(=O)N1CCN(c3ccc(F)cc3)CC1)cn2C returned VDR inhibitor -6% and G9a inh -34%[59 µM].
`CCOC(=O)c1nc(Nc2ccc(C(=O)OCC(C)C)cc2)c2ccccc2n1` gave VDR inhibitor 30% and G9a inh 4%[59 µM].
`COc1ccc2[nH]cc(CCNC(=O)c3cnn(-c4ccccc4Cl)c3C3CCN(C(=O)OC(C)(C)C)CC3)c2c1` gave VDR inhibitor -4% and G9a inh inconclusive.
For O=[N+]([O-])c1cccc(CN2CCN(c3ncccn3)CC2)c1 the results were VDR inhibitor -8%, G9a inh 11µM*, MmCpn inh 1%, Sfp PPTase inh -12%, PLK1 PBD inh 7% and CCT chaperon mod -1.
`O=C(CSc1nc(-c2ccccc2)cc(=O)[nH]1)N1CCc2ccccc21` gave VDR inhibitor inconclusive, G9a inh -7%[12.7 µM], MmCpn inh -1%, Sfp PPTase inh 10%, PLK1 PBD inh 3µM* and CCT chaperon mod -2.
Screening Cc1nn(-c2ccccc2)c(C)c1C(=O)OCC(=O)Nc1ccc2c(c1)OCO2 returned VDR inhibitor -2%, G9a inh 79µM*, MmCpn inh 1%, Sfp PPTase inh 5%, PLK1 PBD inh -12% and CCT chaperon mod -1.
For CC1=CC(C)C(COC(=O)CN2CCCCC2)C(C)C1 (stereo not drawn) the results were VDR inhibitor -13%, MmCpn inh -2%, Sfp PPTase inh 23%, PLK1 PBD inh 3% and CCT chaperon mod 1.
Screening COc1cc(/C=C/c2cc[n+](C)cc2)ccc1OCC(=O)Nc1ccccc1 returned VDR inhibitor -15%, G9a inh 13µM*, MmCpn inh -7%, Sfp PPTase inh 15%, PLK1 PBD inh 2% and CCT chaperon mod 0.
For CCn1c(Cn2nnc(-c3ccccc3)n2)nnc1SCC(=O)Nc1ccc(C(C)=O)cc1 the results were VDR inhibitor 1%, G9a inh 18%[12.7 µM], MmCpn inh 1%, Sfp PPTase inh -3%, PLK1 PBD inh -7% and CCT chaperon mod -4.
For CCS(=O)(=O)NCC(c1ccco1)N1CCN(c2ccc(F)cc2)CC1 (stereo not drawn) the results were VDR inhibitor -3%, G9a inh 7%[59 µM], MmCpn inh 0%, Sfp PPTase inh 11%, PLK1 PBD inh -2% and CCT chaperon mod -3.
Screening CCOC(=O)c1cc2c(=O)n3ccccc3nc2n(CCCOC)c1=NC(=O)c1cccnc1 returned G9a inh 10µM*, MmCpn inh -12% and Sfp PPTase inh -6%.
CC(=O)N[C@@H](CS)C(=O)O was read as VDR inhibitor -14%, G9a inh inconclusive, MmCpn inh -1%, Sfp PPTase inh 35µM*!, PLK1 PBD inh -21% and CCT chaperon mod -3.
C/C(CCc1oc2ccc(Br)cc2c1-c1ccc(C)o1)=N/O was read as VDR inhibitor -13%, G9a inh 35µM*, MmCpn inh 2%, Sfp PPTase inh inconclusive, PLK1 PBD inh -10% and CCT chaperon mod -3.
CCOc1ccc(NC(=O)Nc2nnc(N3CCCCC3C)s2)cc1 (stereo not drawn) was read as VDR inhibitor 7% and G9a inh -49%[59 µM].
Cc1occc1C(=O)N1CCCC(Nc2ccc(F)cc2)C1 (stereo not drawn) was read as VDR inhibitor -19%, MmCpn inh 3%, Sfp PPTase inh 6%, PLK1 PBD inh -3% and CCT chaperon mod 1.
NC(=O)CC(NC(=O)c1cccc(Br)c1)c1ccc(NC2CCN(Cc3ccccc3)CC2)c([N+](=O)[O-])c1 (stereo not drawn) was read as VDR inhibitor -13%, G9a inh 50µM*, MmCpn inh 0%, Sfp PPTase inh 12%, PLK1 PBD inh 2% and CCT chaperon mod -1.
For CS(=O)(=O)Nc1cccc(-c2nccc(NCc3ccccc3)n2)c1 the results were VDR inhibitor 0% and Sfp PPTase inh -4%.
`CC(C)OC(=O)c1c(NC(=O)Cn2cnc([N+](=O)[O-])n2)sc2c1CCCC2` gave VDR inhibitor -7%, G9a inh 16µM*, MmCpn inh 1%, Sfp PPTase inh -8%, PLK1 PBD inh inconclusive and CCT chaperon mod -1.
Screening COCCn1c(=O)c(-c2cccs2)nc2cnc(Oc3ccc(OC)cc3)nc21 returned VDR inhibitor -26%, G9a inh -5%[12.7 µM] and Sfp PPTase inh -11%.

Bioassay records from PubChem.
